Compound activity (PubChem BioAssay)
An excerpt weighted towards active compounds, which were near 2.8% of everything screened.
HIF-2a inh: HIF-2a inhibition; inhibition, % at 18.8 µM; 0.72% of 360,000 active; AID 624352; 786-0 RCC cells HIF-2a reporter, luciferase luminescence, overnight;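 active = inhibition of the luminescence signal of 40% or more relative to plate controls, in a single-dose primary screen at 18.75 µM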
CF NFkB block: inhibitors of cystic fibrosis induced NF-kB | KKLEB NF-kB-GFP reporter, PAF-induced, GFP fluorescence overnight | inhibition, % at 5 µM | 0.86% of 360,000 active;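 active = at least 50% inhibition at 5 µM, scaled per plate between neutral and stimulator controls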;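 note: PAF is a Pseudomonas aeruginosa culture filtrate used as stimulus; plate controls were PAF-stimulated DMSO wells for no effect and unstimulated DMSO wells for full effect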
Shn3 inh set2: reduces Shn3 3'UTR luciferase signal in osteoblasts | Clone20 osteoblast Shn3 3'UTR firefly luciferase, 24 h | inhibition, % at 12.5 µM | 0.52% of 360,000 active;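 active = mean inhibition of at least 75% with every replicate also reaching 75%; inconclusive = mean inhibition at least 75% but some replicate below; inactive = mean inhibition below 75%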;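 note: 0% = median of neutral control wells and 100% = pilot-screen positive control compound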
KKLEB tox: counter-screen for CF NF-kB inhibitors: cytotoxicity; KKLEB CF airway cells viability, ATPlite luminescence, overnight; active compounds read low; cells stimulated with P. aeruginosa culture filtrate; activity change (cytotoxicity), % at 5 µM; 0.36% of 360,000 active; AID 602141;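 active = corrected activity change at or below -50% at 5 µM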
Peg3 promoter: inhibitors of Peg3 promoter; HeLa PEG-Prom luciferase reporter, luminescence, overnight; inhibition, % at 20 µM; 1.7% of 360,000 active;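 active = inhibition of at least 50% at 20 µM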
TRPM1 prom inh: reduces MITF-dependent TRPM1 promoter luciferase signal. AID 488899. SK-MEL-5 TRPM1 promoter luciferase, 24 h. inhibition, % at 12.5 µM. 0.83% of 330,000 active;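 active = mean inhibition across replicates of 60% or more, whatever share of single replicates reaches that level; inconclusive = some that reach 60%, reason not given; inactive = mean inhibition across replicates below 60%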
Mdm2 MdmX conf: Mdm2/MdmX (human) interaction inhibition, confirmed; 99% of 740 active; SaOS-2 split-luciferase Mdm2/MdmX complementation, luminescence; AID 504601; shares compounds with HIF-2a inh; inhibition, % at 8 µM;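 active = mean inhibition of the luminescence signal across two replicates at or above 26 percent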
HIF-2a conf: HIF-2a inhibition, single concentration confirmation | 56% of 1,800 active | shares compounds with HIF-2a inh | 786-0 RCC cells, HIF-2a luciferase reporter luminescence, overnight | inhibition, % at 18.8 µM;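 active = mean inhibition across four replicates of at least 40 percent at the single tested concentration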
HIF-1a cs: HIF-1a inhibition counter-screen for HIF-2a hits. shares compounds with HIF-2a inh. inhibition, % at 18.8 µM. MiaPaCa-2 HIF-1a luciferase reporter, desferoxamine, overnight. 72% of 1,800 active;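 active = mean inhibition of the reporter signal across four replicates at the single tested dose of 50% or more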
An asterisk follows results filed as active; ? = inconclusive; nt = not tested or not shown.

SMILES	HIF-2a inh	CF NFkB block	Shn3 inh set2	KKLEB tox	Peg3 promoter	TRPM1 prom inh	HIF-2a conf	HIF-1a cs	others
COc1ccc(NC(=O)CSCC(=O)N(C)CC(=O)Nc2cccc3ccccc23)cc1	17.0	-8.3	14.2	-3.2	24.1	3.3	nt	nt
N=c1c2c(n(Cc3ccc([N+](=O)[O-])cc3)c3c1CCC3)CCCC2	5.9	-4.0	2.5	7.4	13.2	6.2	nt	nt
NNC(=O)c1cc2ccccc2cc1O	69.5*	7.7	50.4	7.4	38.7	76.3*	80.5*	74.5*
CCC(Sc1nc2n[nH]c(C)c2c(=N)n1-c1ccc(C)c(Cl)c1)C(=O)N1CCOCC1 (stereo not drawn)	40.6*	8.7	20.2	-15.8	36.2	-10.4	9.6	70.2*
CNC(=O)NC(=O)COC(=O)CCCSc1nc2ccccc2s1	64.2*	-13.2	20.3	9.4	9.7	20.8	84.7*	56.7*
COc1ccc2cc3c(N)nn(C(=O)c4cccc(F)c4)c3nc2c1	3.6	49.5	1.9	-2.5	7.6	-5.3	nt	nt
Cc1sc2ncn(CC(=O)NCC3COc4ccccc4O3)c(=O)c2c1S(=O)(=O)N1CCCCC1 (stereo not drawn)	13.5	1.1	24.2	2.7	13.9	-9.3	nt	nt
O=C(O)c1ccc(C=C(c2nc3ccccc3s2)c2nc3ccccc3s2)cc1	50.1*	30.1	-1.2	-15.2	18.9	12.6	51.8*	92.1*
O=C(NCc1ccco1)c1ccccc1SCC(=O)N1CCCC1	-3.0	2.7	-41.6	11.8	3.7	7.8	nt	nt
Clc1cccc(Cl)c1/C=N/Nc1c(Cl)cncc1Cl	8.4	-2.3	7.4	1.1	23.8	7.9	nt	nt
Cc1cc(C)nc(SCc2ccc(C(=O)N/N=C3\CCCC(=O)C3)cc2)n1	10.4	6.2	17.3	9.1	16.7	4.1	nt	nt
Cc1cc(C)n(C(=O)/C(C#N)=N/Nc2cc(Cl)cc(Cl)c2)n1	5.4	56.8*	9.6	-62.0*	33.8	32.2	nt	nt	Mdm2 MdmX conf=95.0*
COCC(C)n1c(C)cc(C(=O)COC(=O)c2cc(=O)[nH]c3ccccc23)c1C (stereo not drawn)	43.2*	3.6	32.3	-2.6	52.0*	nt	44.8*	36.3
Nc1ccc(-c2cnc[nH]2)cc1[N+](=O)[O-]	-20.8	-18.7	-3.9	7.0	-21.6	-109.0	nt	nt
O=C(CN1C(=O)c2ccccc2S1(=O)=O)NC1CCCC1	-20.4	10.3	-19.7	-11.4	1.6	-1.1	nt	nt
COCC(C)N1CCC(n2nccc2NC(=O)CCCc2ccccc2)CC1 (stereo not drawn)	6.9	6.2	6.7	-0.8	-1.4	0.4	nt	nt
NCCCn1cnc2ccccc21	47.5*	8.0	-6.5	1.8	3.8	11.0	1.1	24.9
O=C(NCCCc1ccccc1)c1cccc(Br)c1	-112.9	13.5	-33.4	-9.0	-90.0	-25.8	nt	nt
Cn1c(=O)c([N+](=O)[O-])c(Cl)c2ccccc21	96.9*	72.1*	97.0*	-50.2*	105.5*	95.2*	82.8*	105.8*
CCN(C[C@H]1N[C@@](CC)(C(=O)OC)[C@H]2C(=O)N(Cc3ccccc3)C(=O)[C@@H]12)C(=O)c1ccccc1	6.4	-20.6	-9.5	17.4	19.7	3.8	nt	nt
Nc1ccc2oc(-c3cc(Br)ccc3Cl)nc2c1	61.4*	-26.2	19.1	16.8	-55.3	49.4	89.7*	49.6
CCOc1ccc(C(Nc2cccnc2)c2cc(Cl)c3cccnc3c2O)cc1 (stereo not drawn)	26.8	4.8	77.1	-9.4	45.9	43.1	nt	nt
COc1ccc(C(C)=O)cc1CSc1nnc(-c2ccc(Cl)cc2)n1-c1ccccc1	41.2*	20.3	5.2	1.9	29.5	30.9	15.9	27.0
